The text below walks through data of PubChem BioAssay (EPA / NIEHS).

SMILES strings stand for the structures. Activity calls are given as the source filed them. The calls were made as follows: active = hit-call score of the fitted dose curve at least 0.9, where 1 is the maximum; inactive = score below 0.9.

The assay is described as follows: CCTE_Simmons_MITO_basal_resp_rate: CCTE's HepG2 Seahorse XF Respirometric Screening Assay at Basal Respiratory State, Simmons Lab (AID 2284001). The settings on record: actives raise or lower the signal. As for the experimental part:
CCTE_Simmons_MITO is cell-based, respirometric assay using HepG2 cells and a Seahorse XF Analyzer to measure oxygen consumption rates over four temporal phases spanning a total of 72 minutes: pre-injection (pre-treatment), basal (following test compound injection), maximal (following FCCP uncoupler injection), and inhibited (following rotenone/antimycin A injection)CCTE_Simmons_MITO_basal_resp_rate is one of 4 assay components calculated from the CCTE_Simmons_MITO assay. It is designed to make measurements of basal respiration using a form of respirometric reporter, as detected with […] signals by Seahorse XF96 technology. Data from the assay component CCTE_Simmons_MITO_basal_resp_rate was analyzed at the endpoint, CCTE_Simmons_MITO_basal_resp_rate_OCR, with bidirectional fitting relative to DMSO as the negative control and baseline of activity. Using a type of respirometric reporter, measures of basal respiration for gain or loss-of-signal activity can be used to understand cellular oxygen consumption as it relates to cellular respiration. To generalize the intended target to other relatable targets, this assay endpoint is annotated to the mitochondria intended target family, where the subfamily is respiration.
Test chemicals were administered as a titrated series of 7 concentrations from 125 nM up to 100 uM [final] prior to kinetic endpoint detection at 6 minute intervals [3 min mix followed by 3 minutes measure] for 72 minutes. Three biological replicates of technical singles were run for every chemical concentration tested. Dimethylsulfoxide [DMSO] was used as the vehicle control. The electron transport chain inhibitor fenpyroximate was used as the positive control for decreased basal respiration and was administered as a titrated series of 6 concentrations from 250 nM up to 2.75 uM [final] with technical triplicates for the top concentration only. The uncoupler 2,4-dintirophenol was used as the positive control for increased basal respiration and was administered as a titrated series of 6 concentrations from 938 nM up to 40 uM [final] with technical triplicates for the top concentration only. A Seahorse XF Analzyer is required to measure the response.
As to `COc1cc(C=O)cc2c1[C@H](COC(N)=O)[C@]1(OC(C)=O)ON2C[C@H]2[C@@H]1N2C(C)=O`, the outcome was inactive.

Turning to `CC(C)COC(=O)c1ccccc1C(=O)OCC(C)C`, the AC50 was 56.3 µM (active).

In the case of `CCCCCCCCn1sccc1=O`, the call was inactive.

For `Nc1ccc(N=Nc2ccccc2)cc1`, the call was inactive.

In the case of `CCC[CH2][Sn]([Cl])([CH2]CCC)[CH2]CCC`, the AC50 is 4.86 µM (active).

Consider `C[C@]12C=CC3=C4CCC(=O)C=C4CC[C@H]3[C@@H]1CC[C@@H]2O`, for which the result was inactive.

For the molecule `CC(C)N(Cc1ccccc1)C(=O)C(C)(C)C`, the AC50 was 35.6 µM (active).

Consider `Cc1cc(N=Nc2ccccc2C)ccc1N`, for which the AC50 was 25 µM (active).

For `CC(C)(C)C(O)(CCc1ccc(Cl)cc1)Cn1cncn1` (configuration not stated), the AC50 was 39.6 µM (active).

On to `CCC(C)c1ccc(O)cc1` (configuration not stated), for which the AC50 is 44.3 µM (active).

Turning to `[Cl-].[Cl-].[Hg+2]`, the AC50 is 36.7 µM (active).

In the case of `CCOC(=O)[C@]1(c2ccccc2)Oc2ccccc2[C@@H]1N`, the AC50 was 43.2 µM (active).
